What all share (experiment): NCI-60 one-dose screen, 48 h (100 = growth as untreated, 0 = no growth, -100 = all killed)
Holding throughout (conditions): 10 µM

Test [1] has as its system SK-MEL-2 melanoma.
Test [2] has as its system EKVX NSCLC.
Test [3] deals with SN12C renal.
Test [4] concerns UO-31 renal.
Test [5] relates to TK-10 renal.
In test [6] the test system is ACHN renal.
The test system of test [7] is CAKI-1 renal.
Test [8] has as its system A498 renal.
The test system of test [9] is MOLT-4 leukemia.
The test system of test [10] is SR leukemia.
The test system of test [11] is RPMI-8226 leukemia.
For test [12], the system named is OVCAR-8 ovarian.
The subject of test [13] is OVCAR-5 ovarian.
Test [14] relates to SK-OV-3 ovarian.
In test [15] the test system is IGROV1 ovarian.
In test [16] the test system is OVCAR-3 ovarian.
Test [17] deals with HS 578T breast.
In test [18] the test system is NCI/ADR-RES ovarian.
Test [19] concerns OVCAR-4 ovarian.

This is part of a sample that, as a whole, favours compounds with a hit. Of some 83,000 tested, about 20% had one in any assay.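 96-well plates, one dose, 48 hours. Percent growth reported; active if below 10.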 Unmarked numbers belong to inactive results. The source made the active and inactive calls.

`Nc1ccn(Cc2nnc(CCC(=O)c3nc4ccccc4[nH]3)o2)c(=O)n1`: the growth is 100% in [1]; 84.1% in [2]; 87.1% in test [3]; 44.2% in test [4]; 100% in test [5]; 87% in [6]. The growth in test [7] was 82.8%; in [8] it was 61.7%; in test [9], 8.54% (active); in test [10], 14.9%; in test [11] it was 73.1%; in [12], 88.5%. The growth in test [13] is 98%; in test [14] it was 98.7%; in test [15], 65.3%; in test [16] it was 102%; in test [17] it was 81.3%; in test [18], 86.1%.

As to `O=C(CCn1cnc2c(cc(-c3ccccc3)n2-c2ccccc2)c1=O)Nc1ccc(F)cc1`, the growth in [1] was 84.5%; in [2], 80.8%; in test [3], 73.6%; in [4] it was 75%; in test [5], 92.8%; in test [6], 55.7%. Besides, the growth in test [7] was 97.1%; in test [8] it was 63.8%; in [9], 85.5%; in test [10], 72.3%; in test [11], 79.3%; in [12], 54%. The growth in test [13] was 85.8%; in test [14] it was 64.6%; in [15], 81.3%; in test [16] it was 76.7%; in test [17], 63.1%; in test [18] it was 55.1%.

Take `Cc1ccc(/C=C/C(=O)C(=O)/C=C/c2ccc(C)cc2)cc1`: the growth in test [1] is 105%; in [2], 92.7%; in [3] it was 105%; in test [4], 89.7%; in test [5] it was 92%; in test [6], 104%. For the same compound, the growth in [7] is 94.8%; in [8], 101%; in test [9], 91.8%; in test [10], 68%; in test [11] it was 45.2%; in [13] it was 97.8%. Also, the growth in [19] is 98.6%; in test [14], 109%; in test [15], 94.4%; in test [16], 112%; in test [17], 92.6%; in [18] it was 103%.

As to `CC(C)(C)OC(=O)N1CCc2c(sc3ncnc(N/N=C/c4ccccc4Br)c23)C1`, the growth is 91.7% in test [1]; 52.2% in test [2]; 78.7% in test [3]; 32.7% in test [4]; 79.6% in test [5]; 42.4% in [6]. Besides, the growth is 54.4% in test [7]; 84.7% in test [8]; 21.2% in test [9]; 39.4% in test [10]; 71.6% in test [12]; 78.3% in [13]. Besides, the growth in test [19] was 72.9%; in test [14], 114%; in [15], 68.6%; in [16], 62.9%; in [17], 98.7%; in test [18], 71.6%.

Regarding `CC[C@H]1OC(=O)[C@H](C)[C@@H](O[C@H]2C[C@@](C)(OC)[C@@H](O)[C@H](C)O2)[C@H](C)[C@@H](O[C@@H]2O[C@H](C)C[C@H](N(C)C)[C@H]2O)[C@](C)(OC)C/C(C)=C2/O[C@@]1(C)C=C2C`, the growth in test [1] was -17.3% (active); in [2], 75%; in test [3], 76.9%; in [4], 50.5%; in [5] it was 97.4%; in [6], 24.5%. In addition, the growth in [7] was 21.7%; in [8], 83.9%; in test [9], 1.08% (active); in test [10] it was 14.8%; in [13] it was 24.9%; in [19], 73.5%. The growth is 102% in test [14]; 58.1% in [15]; 75.3% in test [16]; 62.5% in test [17]; 65.4% in test [18].

`COc1ccc(-c2cc(-c3ccccc3)nc(SCCCCCCC(=O)NO)n2)cc1`: the growth was 78% in test [1]; 74.2% in [2]; 79.6% in test [3]; 34.3% in test [4]; 45.9% in test [5]; 45.4% in test [6]. The growth was 39.6% in [7]; 48.7% in test [8]; 14.4% in test [9]; 43.7% in test [12]; 58.2% in test [13]; 76.6% in test [19]. For the same compound, the growth in test [14] was 61.2%; in test [15], 32.2%; in [16], 67.8%; in test [17] it was 54%; in [18], 9.46% (active).

Consider `COc1ccc(C(c2ccc(OCCN(C)C)cc2)c2cc3ccccc3c3ccccc23)cc1` (configuration not stated), for which the growth is 86.4% in test [1]; 56.6% in test [2]; 64.4% in test [3]; 72.2% in test [4]; 88% in test [5]; 21.6% in test [6]. Further, the growth in test [7] was 76.5%; in test [8], 101%; in test [9], 5.83% (active); in test [11], 13.2%; in [13], 79.3%; in test [19], 77.9%. Moreover, the growth is 106% in test [14]; 61.7% in [15]; 62.6% in [16]; 75.1% in test [17]; 68.1% in [18].

Turning to `COc1ccc(C2=Cn3c(CCC(=O)c4nc5ccccc5[nH]4)nnc3SC2)cc1`, the growth was 106% in test [1]; 90.3% in [2]; 98.9% in test [3]; 82% in [4]; 125% in [5]; 110% in test [6]. In addition, the growth in test [7] was 96.9%; in test [8], 58%; in [9], 43.2%; in test [10], 18.9%; in test [11], 61.7%; in [12], 120%. Also, the growth was 116% in [13]; 120% in test [14]; 91.6% in test [15]; 113% in test [16]; 92.8% in [17]; 105% in test [18].

As for `CC(C)(C)OC(=O)CN1CCc2c(sc3ncnc(N/N=C/c4cccc5ccccc45)c23)C1`, the growth was 71.1% in test [1]; 2.48% (active) in [2]; 48.4% in test [3]; 3.34% (active) in test [4]; 50.5% in [5]; 15.7% in test [6]. Further, the growth in test [7] is 35.1%; in [8], 52.4%; in test [9], 9.27% (active); in [10] it was 18.2%; in test [12], 35.6%; in [13] it was 31.1%. The growth in [14] is 67.4%; in test [15], 30.1%; in test [16], 39.9%; in [17] it was 21.5%; in [18], 7.91% (active).

Turning to `O=C(CCCSc1nc(-c2ccc(Cl)cc2)cc(-c2ccc(Cl)cc2)n1)NO`, the growth in test [1] is 20.8%; in test [2], -19.7% (active); in test [3], 4.81% (active); in test [4], -34.9% (active); in test [5] it was 24.3%; in test [6] it was 2.26% (active). Besides, the growth in [7] is 2.08% (active); in test [8], -3% (active); in [9] it was 4.91% (active); in test [10], 7.59% (active); in test [12], 13.7%; in test [13], 18%. Besides, the growth is 19.2% in [19]; 14.2% in [14]; 24.8% in test [15]; 5.4% (active) in test [16]; 53.5% in [17]; -28.7% (active) in [18].

On to `CC(C)(C)OC(=O)CN1CCc2c(sc3ncnc(N/N=C/c4ccccc4Br)c23)C1`, for which the growth in test [1] is 87.4%; in test [2], 44.5%; in test [3], 73.3%; in test [4], 37.6%; in [5] it was 90.8%; in test [6], 56.6%. Further, the growth is 51.3% in test [7]; 77% in [8]; 11.1% in [9]; 37.6% in [10]; 61.5% in test [12]; 92.3% in [13]. Besides, the growth in test [19] was 74.7%; in [14], 109%; in test [15], 50.6%; in [16] it was 69%; in test [17], 77%; in [18], 71.7%.

On to `C=CCN(CC=C)C(=O)[C@H](CC)[C@@H]1CC[C@@H](C)[C@@H]([C@H](C)[C@@H](O)[C@@H](C)C(=O)[C@H](CC)C2O[C@]3(C=C[C@@H](O)[C@]4(CC[C@@](C)([C@H]5CC[C@](O)(CC)[C@H](C)O5)O4)O3)[C@H](C)C[C@@H]2C)O1` (some centres not stated), for which the growth in test [1] was -7.12% (active); in test [2], -5.86% (active); in [3], 6.36% (active); in [4], -12.6% (active); in test [5], 16.2%; in test [6], 5.93% (active). In addition, the growth in test [7] was 1.41% (active); in [8], -2.03% (active); in [9], 19.4%; in test [12], 16%; in [13] it was 31.9%; in test [19] it was 25.4%. Also, the growth in test [14] is 4.44% (active); in test [15] it was 10.7%; in test [16] it was 14.6%; in test [17], 13.4%; in [18] it was 1.02% (active).

`CC[C@@H](C(=O)[C@H](C)[C@H](O)[C@@H](C)[C@H]1O[C@H]([C@@H](CC)C(=O)N(CC)CC)CC[C@H]1C)C1O[C@]2(C=C[C@@H](O)[C@]3(CC[C@@](C)([C@H]4CC[C@](O)(CC)[C@H](C)O4)O3)O2)[C@H](C)C[C@@H]1C` (some centres not stated): the growth in test [1] was 0.113% (active); in test [2], 1.82% (active); in [3], 17.4%; in test [4] it was -5.88% (active); in [5] it was 24.3%; in [6], 5.95% (active). Further, the growth in test [7] is 8.82% (active); in test [8], 13.8%; in [9] it was 28.9%; in test [10] it was 55.5%; in [12] it was 25.4%; in test [13], 32%. Further, the growth in [19] is 28.2%; in [14], 20.8%; in test [15], 19.8%; in test [16] it was 14.3%; in [17] it was 24.1%; in test [18], 5.44% (active).

With `CCCCN(CCCC)C(=O)[C@H](CC)[C@@H]1CC[C@@H](C)[C@@H]([C@H](C)[C@@H](O)[C@@H](C)C(=O)[C@H](CC)C2O[C@]3(C=CC(=O)[C@]4(CC[C@@](C)([C@H]5CC[C@](O)(CC)[C@H](C)O5)O4)O3)[C@H](C)C[C@@H]2C)O1` (some centres not stated), the growth in [1] is 26.2%; in [2] it was 27.7%; in test [3], 28.7%; in test [4], 13.4%; in [5] it was 42.6%; in [6], 13.7%. Further, the growth is 21.6% in test [7]; 41% in [8]; 39.4% in test [9]; 75.1% in test [10]; 34.7% in test [12]; 39.4% in test [13]. Also, the growth in [19] is 42.7%; in test [14], 51.9%; in [15], 59.3%; in test [16] it was 31.5%; in test [17] it was 43.1%; in test [18], 78.2%.

The values above are taken from PubChem BioAssay (NCI).
